DT40 TDP1 CPT: qHTS for Inhibitors of human tyrosyl-DNA phosphodiesterase 1 (TDP1): qHTS in cells in presence of CPT; chicken DT40 Tdp1-/-;hTDP1 cells + 20 nM CPT, ATP luminescence, 48 h; Potency, µM (series often up to 46.2 µM), for the others: at the top dose activity change, negative = growth inhibition, usual class: inhibitors; 420,000 tested, 12% active; AID 686979, 2013; further: on the % scale 0 is the no-effect control and ±100 the full control effect; nearly all actives have a fitted effect of over 55% in size
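Chicken DT40 Tdp1-/- cells stably complemented with human TDP1 were seeded at 400 cells/well in medium containing 20 nM camptothecin, exposed to pin-transferred compounds, and grown at 37 °C for at least 48 hr. Viability was read as ATP luminescence.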
TDP1 cell noCPT: qHTS for Inhibitors of human tyrosyl-DNA phosphodiesterase 1 (TDP1): qHTS in cells in absence of CPT; DT40 Tdp1-/- hTDP1 cells, no CPT, ATP luminescence, 48 h; Potency, µM (doses to about 46.2 µM), for the others: at the top dose activity change, negative = growth inhibition, usual class: inhibitors; 420,000 tested, 15% active; AID 686978, 2013; further: on the % scale 0 is the no-effect control and ±100 the full control effect; nearly all actives have a fitted effect of over 55% in size
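Camptothecin absent (DMSO only). Human TDP1-complemented DT40 knockout cells, 400 cells/well, 37 °C for minimum 48 hr; ATP measured via CellTiter-Glo, 30 min dark incubation, luminescence.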
ATXN2 expr inh: Primary qHTS for Inhibitors of ATXN expression | AID 1745845, 2022 | 360,000 tested, 0.72% active | HEK-293 ATXN2-luciferase reporter, luminescence, 24 h | Potency, µM (titrated, usually from 57 µM), for the others: top-dose activity change, negative = inhibition, actives largely listed as inhibitors; further: on the % scale 0 is the no-effect control and ±100 the full control effect; nearly all actives have a fitted effect of over 55% in size
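qHTS (up to 57 uM final) was run with 24 h compound exposure of reporter cells at 37 °C. Each well was multiplexed: SteadyGlo luminescence measured ATXN2-luciferase expression after a fluorogenic Gly-Phe-AFC viability readout (25 uM final).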
ATXN viability: Viability Counterscreen for Primary qHTS for Inhibitors of ATXN expression | S2 cells (HEK-293 line with an ATXN2-luciferase reporter) viability, CellTiter-Fluor protease fluorescence, 24 h | Potency, µM (top dose mostly 56.7 µM), actives largely listed as cytotoxic | 400,000 tested, 0.49% active | AID 651635, 2014; further: nearly all actives have a fitted effect of over 40% in size
TGFb inhibitor: qHTS for Inhibitors of TGF-b; HepG2 CAGA-GFP TGF-b/SMAD3 reporter, GFP fluorescence, 18 h; TGF-beta stimulated, 500 pg/mL final; 410,000 tested, 1.2% active; AID 588855, 2011; Potency, µM (doses to about 46.1 µM), for the others: at the highest dose activity, negative = inhibition, most hits filed as inhibitors; further: on the % scale 0 is the no-effect control and ±100 the full control effect; nearly all actives have a fitted effect of over 65% in size
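First, reporter cells (HEPG2 CAGA-GFP) rested 2 h at 37 degrees C. Next, compounds were pinned in and TGF-beta added to 500 pg/mL final. After 18 h, GFP was imaged per cell and summed per well.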
HepG2 tox: qHTS for Inhibitors of TGF-b: Cytotox Counterscreen. HepG2 CAGA-GFP viability, ATP luminescence, 18 h. Potency, µM (top dose mostly 46.1 µM), without a hit: top-dose activity change, negative = cytotoxicity, most hits filed as cytotoxic. 410,000 tested, 0.76% active
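CellTiter-Glo luminescence gave cytotoxicity after 18 hours at 37 degrees C. The cells were HepG2 CAGA-GFP in 1% FBS DMEM, stimulated with 500 pg/mL TGF-beta after compound addition. %Activity was normalised to no-cell wells (complete cell-killing) and DMSO (no toxicity), and curves were fitted and classified.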
* = called active by the depositor; i = inactive; ? = inconclusive; · = not tested or not shown; ! = a repeat was not active; [ ] = dose if it differs, or a comment. Most compounds without a hit are left out; they make up all but 17% or so of the library. The call rests on the fitted dose curve; in most records, active means well fitted curve in the direction sought with a large enough effect; inconclusive means small, poorly fitted or top-dose-only effect, or another doubt; inactive means no such curve, though single readings can be large; an effect the other way counts as inactive or inconclusive. Potency means the concentration at half of the fitted maximal effect.

SMILES	DT40 TDP1 CPT	TDP1 cell noCPT	ATXN2 expr inh	ATXN viability	TGFb inhibitor	HepG2 tox
CCOC(CN=c1nc(N(C)C)ss1)OCC	0.58µM*	0.73µM*	?	·	?	-26%
Cc1ccc(N(C)S(=O)(=O)c2cccc(C(=O)Nc3ccc(C)cn3)c2)cc1	?	?	-8%	i	0%	-27%
S=C(NCCc1ccccc1)N1CCN(Cc2ccccc2)CC1	29µM*	?	10%	i	-14%	-8%
COc1cccc(-c2nn(Cc3ccccc3)cc2CO)c1	0%	-32%	59%	i	-3%	6%
O=C(CCC(=O)NC12CC3CC(CC(C3)C1)C2)NC1CCCCC1	1%	9%	·	i	5%	-2%
COc1ccc(CC2=NN3C([C@@H](CCc4ccccc4)[C@@H](C)O)=NC(C)C3C(=O)N2)cc1OC (stereo partly specified)	·	·	43%	·	·	·
COc1cc2c(=O)[nH]c3cc([N+](=O)[O-])ccc3c2cc1[N+](=O)[O-]	8.2µM*	6.5µM*	·	i	3%	-2%
CCN(CC(=O)Nc1ccc2c(c1)OCCO2)C(=O)/C=C/c1ccc(F)cc1	-4%	6%	23%[11.3 µM]	i	11%	-1%
CCC(C)c1ccc(NC(=S)NN2CCOCC2)cc1 (stereo unspecified)	0%	-7%	20%	i	?	0%
Cc1ccc(-c2cc(NC(=O)COc3c(C)cc(C)cc3C)on2)cc1	-3%	2%	3%	i	6%	3%
CN(C)NC(=O)c1ccc([N+](=O)[O-])s1	?	16µM*	·	i	-20%	-12%
Cc1ccc(Nc2nc(N/N=C/c3c[nH]c4ccccc34)nc(N3CCOCC3)n2)cc1	21µM*	8.2µM*	-37%	i	?	-67%
CCOC(=O)c1ccc(N=c2sc(C(=O)OC)cc(=O)n2Cc2ccco2)cc1	13µM*	21µM*	?	?	?	-71%
CCOc1ccc(CCNC(=O)COC(=O)c2cccc(S(=O)(=O)N3CCOCC3)c2)cc1OCC	-3%	-21%	6%	i	-3%	-4%
COc1ccc(O)c(C(=O)c2cnn(-c3ccccc3)c2)c1	-1%	-10%	17%	i	0%	4%
COc1ccc(C(=O)Nc2ccc3[nH]ccc3c2)cc1	?	26µM*	?	i	-9%	-33%
COc1ccc(CNC(=O)c2ccc3c(c2)CCN3S(=O)(=O)c2ccccc2)cc1	12µM*	18µM*	-9%	i	-25%	-7%
c1nc(N2CCC3(CC2)OCCO3)c2[nH]cnc2n1	-27%	-23%	12%	i	1%	5%
CSc1ncccc1C(=O)Nc1cccc(S(=O)(=O)N2CCCCC2)c1	?	15µM*	·	?	0%	-20%
COCc1c(C(=O)NC(C)c2ccc(S(N)(=O)=O)cc2)oc2ccccc12 (stereo unspecified)	-2%	-12%	9%	i	-11%	3%
O=c1cc(-c2ccc(O)cc2)oc2c(O)c(O)c(O)c(O)c12	23µM*	?	4%	i	13%	1%
O=C(Cc1ccc(Cl)cc1)Nc1ccc(C(=O)N2CCOCC2)cc1	0%	9%	-13%	i	-18%	-18%
Cc1ccc(S(=O)(=O)NCC(=O)OCC(=O)NCc2ccc(F)cc2)cc1	-5%	1%	-9%	i	-2%	-4%
CCc1nc2c(OCC3COc4ccccc4O3)cccn2c1N(C)C(=O)c1ccccc1F (stereo unspecified)	21µM*	21µM*	-13%	i	-3%	-7%
COc1ccccc1N1CCN(C(=O)c2cccc(C(=O)N3CCN(c4ccccc4OC)CC3)c2)CC1	?	?	-29%	i	-7%	-20%
SMILES	DT40 TDP1 CPT	TDP1 cell noCPT	ATXN2 expr inh	ATXN viability	TGFb inhibitor	HepG2 tox
COc1ccc(CN2CCC(Oc3ccc(C(=O)N4CCCC4)cc3)CC2)c(F)c1	-13%	3%	10%	?	-12%	-4%
CCCCCn1c(=O)c(-c2nc3ccccc3[nH]2)c(O)c2ccccc21	21µM*	9.2µM*	-1%	i	20%	5%
Cc1ccc(NC(=O)CSc2nnc(C)n2-c2ccccc2)cc1	-1%	-25%	2%	i	18%	10%
COc1ccc(C)cc1N(C)C(=O)Cc1c(C(=O)O)n(C)c2ccccc12	0%	5.2µM*	-15%	i	-6%	-20%
CCOc1ccc(-n2c(SCC(=O)N3CCCC3)nc3c([nH]c4ccccc43)c2=O)cc1	-7%	-5%	5%	i	-13%	1%
CN(Cc1cc(-c2ccccc2)on1)C(=O)c1cc(COc2c(F)cccc2F)on1	10µM*	?	24%	i	2%	-10%
CCCCOc1ccc(C(=O)N(Cc2ccc(C(C)C)cc2)C2CCS(=O)(=O)C2)cc1 (stereo unspecified)	?	?	-31%	?	?	-11%
COc1ccccc1NCc1cccn1-c1nnc(N2CCCCCC2)s1	?	?	181%	i	?	-31%
Cc1cc(C(C)(C)C)oc1C(=O)N(CC(=O)NC1CCCC1)Cc1ccccc1	15µM*	13µM*	-11%	i	0%	3%
NC(=O)c1ccc(NC(=O)CNc2cc(S(=O)(=O)N3CCOCC3)ccc2N2CCCC2)cc1	-22%	?	·	i	2%	-7%
CCN1c2ccccc2-c2nc(SCC(=O)Nc3cccc(C)c3C)ncc2S1(=O)=O	?	21µM*	-10%	i	-5%	0%
Cc1cc(C)c2c(=O)cc(C(=O)Nc3ccc(S(=O)(=O)N(C)Cc4ccccc4)cc3)oc2c1	5.8µM*	?	-9%	?	-1%	0%
COc1ccccc1N1CCN(C(=O)CN2C(=O)c3cccc4cccc(c34)C2=O)CC1	26µM*	?	-20%	i	-5%	-22%
Cc1ccc(N2C(=O)C3C4C=CC(CNC(=S)N5CCN(c6ccccc6)CC5)(O4)C3C2=O)cc1 (stereo unspecified)	18µM*	18µM*	·	i	-19%	-14%
COc1cccc(-c2cnc3c(NC=O)cc(-c4cc(OC)c(OC)c(OC)c4)cn23)c1	?	?	-26%	?	32%	-47%

High-throughput results: PubChem, National Center for Advancing Translational Sciences (NCATS)
